The source made the active and inactive calls. No rule for the calls is given here.
test: cell-free Rh123 fluorescence quenching read-out – biochemical, dry powder samples, uHTS hits, counter-screen for mtPTP inhibitor project, dose response (AID 743361); details: Rhodamine 123 fluorescence quenching counterscreen

Row | SMILES | IC50
1 | COc1ccc(Cl)cc1C(=O)Nc1ccc(N(C)C)cc1 | > 100 µM (inactive)
2 | CN1CCN(c2ccc(NC(=O)c3ccc(OCc4ccccc4)cc3)cc2)CC1 | > 100 µM (inactive)
3 | Cc1ccc(NC(=O)c2cc(-c3cccc(O)c3)on2)cc1Cl | > 100 µM (inactive)
4 | O=C(Nc1ccc(CN2CCCCC2)cc1)c1cc(OCc2ccccc2)ccc1Cl | 76.2 µM (active)
5 | O=C(Nc1ccc(Br)cc1)c1cc(C2CC2)on1 | > 100 µM (inactive)
6 | COc1ccccc1C(=O)Nc1ccc(C(=O)N2CCCCC2)cc1 | > 100 µM (inactive)
7 | O=C(Nc1cccc(F)c1)c1cc(-c2cccc(O)c2)on1 | > 100 µM (inactive)
8 | O=C(Nc1cccc(Cl)c1)c1cc(-c2ccc(Cl)cc2)on1 | > 100 µM (inactive)
9 | Cc1c(Cl)cccc1NC(=O)c1cc(-c2cccc(O)c2)on1 | > 100 µM (inactive)
10 | COc1cccc(-c2cc(C(=O)Nc3cc(Cl)ccc3C)no2)c1 | > 100 µM (inactive)
11 | COc1ccc(Cl)c(C(=O)Nc2cccc(CN3CCN(C(=O)OC(C)(C)C)CC3)c2)c1 | > 100 µM (inactive)
12 | CN1CCN(Cc2ccc(NS(=O)(=O)c3cc(Cl)cc(Cl)c3)cc2)CC1 | > 100 µM (inactive)
13 | COc1ccc(/C=C/C(=O)Nc2cccc(Cl)c2)cc1O | > 100 µM (inactive)
14 | COc1ccc(Cl)cc1C(=O)Nc1cccc(CN2CCNCC2)c1 | > 100 µM (inactive)
15 | O=C(Nc1cccc(Cl)c1)c1cc(-c2cccc(O)c2)on1 | > 100 µM (inactive)
16 | O=C(Nc1ccc(CN2CCCCC2)cc1)c1cccc(Cl)c1 | > 100 µM (inactive)

Row | SMILES | IC50
17 | CN1CCN(c2ccccc2NC(=O)c2ccc(OCc3ccccc3)cc2)CC1 | > 100 µM (inactive)
18 | COc1ccc(Cl)c(C(=O)Nc2ccc(CN3CCOCC3)cc2)c1 | > 100 µM (inactive)
19 | CCN(C(=O)c1cc(Cl)ccc1OC)c1ccccc1 | > 100 µM (inactive)
20 | Cc1cc(NC(=O)c2ccc(-n3cnnc3)cc2)no1 | > 100 µM (inactive)
21 | COc1ccc(Cl)c(C(=O)Nc2ccc(CCN3CCCCC3)cc2)c1 | > 100 µM (inactive)
22 | COc1ccc(NC(=O)c2cc(Cl)cc(Cl)c2OC)cc1 | > 100 µM (inactive)
23 | COc1ccc(Cl)cc1C(=O)Nc1cccc(CN2CCN(C(=O)OC(C)(C)C)CC2)c1 | 73.5 µM (active)
24 | C[C@@H]1CCC[C@H](C)N1CCCC(=O)c1ccc(Br)cc1 | > 100 µM (inactive)
25 | COc1c(Cl)cccc1NC(=O)c1cc(-c2cccc(O)c2)on1 | > 100 µM (inactive)
26 | COc1ccc(Cl)cc1C(=O)Nc1ccc(CN2CCOCC2)cc1 | > 100 µM (inactive)
27 | O=C(Nc1ccc(F)cc1F)c1cc(-c2ccccc2)on1 | > 100 µM (inactive)
28 | CC1CCN(CCCC(=O)c2ccc(Br)cc2)CC1 | > 100 µM (inactive)
29 | CCc1ccccc1NC(=O)c1cc(-c2ccccc2)on1 | > 100 µM (inactive)
30 | COc1ccc(Cl)cc1C(=O)Nc1ccc(CCN2CCOCC2)cc1 | > 100 µM (inactive)
31 | O=C(Nc1cc(Cl)ccc1Cl)c1cc(-c2cccc(O)c2)on1 | 38.7 µM (active)

From PubChem BioAssay AID743361 (Molecular Libraries Program, Specialized Chemistry Center, …, 2014)
